Test results published in PubChem BioAssay (NCATS).
Where “and” joins values, the source holds several entries; their conditions need not be identical. Equal entries are not always repeated. Results filed as inconclusive are left out. Calls of active or inactive are those of the source. Unless noted, calls follow the shape of the full dose curve.

What was measured:
[1] = target: Lysosomal acid glucosylceramidase (Homo sapiens) (UniProt P04062); assay: Glucocerebrosidase-p2 (AID 348; in the data active = potency below about 10 µM; also: potency is read from the fitted curve at half-maximal effect); settings: purified GBA, blue fluorogenic substrate, 40 min
Outline: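 Normal human glucocerebrosidase (0.2 nM) with blue fluorogenic substrate (80 uM final) in citrate/phosphate pH 5.9 with 10mM sodium taurocholate, 0.01% tween-20; 40 min RT, NaOH/glycine stop; fluorescence Ex 365/Em 440; AC50 from a titration from 0.6 nM upwards.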

[2] = AP1 Signaling Pathway (AID 357; active = well fitted curve in either direction with a large enough effect, not every such curve was filed as active;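 also: ME-180 reporter cells stimulated with EGF at its EC50 level; % is scaled to controls: 0 for no effect and ±100 for the full control effect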); settings: ME-180 (cervical carcinoma) AP-1-bla reporter, EGF-induced, beta-lactamase ratio, 5 h; at 7.69 µM (top of the series) unless noted
Outline: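 First, ME-180 AP-1-bla cells were cultured overnight at 37 °C in low-serum Opti-MEM. Next, titrated compounds with EC50 EGF were incubated 5 hours. Finally, CCF4 was added for 2.5 hours and the 460/530 nm ratio recorded.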

[3] = NFAT Signaling Pathway (AID 444; active = well fitted curve in either direction with a large enough effect, not every such curve was filed as active;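 also: carbachol stimulus at about its EC50 of 1 µM final; % is scaled to controls: 0 for no effect and ±100 for the full control effect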); settings: Jurkat NFAT-bla M1, carbachol, beta-lactamase ratio, 5 h; at 7.69 µM (top of the series) unless noted
Outline: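 Jurkat cells carrying an NFAT-driven β-lactamase reporter and co-transfected muscarinic M1 receptor were treated with compound plus carbachol (1 uM final, an EC50 level) for 5 h at 37 °C. CCF4 loading followed for 1 h at RT; 460/530 nm ratio gave %activity.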

[4] = target: Glucocorticoid receptor (Homo sapiens) (UniProt P04150); assay: GR-GFP Redistribution (AID 450;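 active = compounds whose dose series gives a full or clear partial fitted curve of increased nuclear translocation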; also: potency is read from the fitted curve at half-maximal effect); settings: U2OS GR-GFP nuclear translocation, laser cytometry, 2 h
[5] = target: Glucocorticoid receptor (Homo sapiens) (UniProt P04150); assay: GR-EFC Redistribution (AID 451); settings: CHO-K1 GR-EFC translocation, beta-gal luminescence, 2 h; also: potency is read from the fitted curve at half-maximal effect
Outline: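 CHO-K1 cells stably expressing nuclear-localized β-gal enzyme acceptor and GR fused C-terminally to the enzyme donor fragment; ligand-driven nuclear translocation restores β-gal by complementation. Compounds titrated up to 46 uM final, 2 h at 37 °C; luminescence read.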

[6] = Cell Viability - LYMP1-002 - Assay at 40 hr (AID 994; active = well fitted curve in the direction sought with a large enough effect; an effect the other way counts as inactive or inconclusive;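 also: 0% = DMSO only and full inhibition = 92 µM tetraoctylammonium bromide; nearly all actives have a fitted effect of over 60% in size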); settings: LYMP1-002 lymphoblastoid cell viability; series mostly up to 92.2 µM
Outline: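 qHTS cytotoxicity; 2500 cells/well, 5 hr 37 C settle, compound 40 hr 37 C. CellTiter-Glo, 30 min RT, luminescence (ATP). Concentration-response, Hill fit → AC50. Pos. ctrl tetraoctylammonium bromide.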

[7] = target: Bile acid receptor (Homo sapiens) (UniProt Q96RI1); assay: qHTS assay for small molecule antagonists of farnesoid X receptor signaling (AID 588526); settings: HEK293T FXR-UAS-bla, beta-lactamase ratio, antagonist mode; series mostly up to 76.7 µM; also: % is scaled to controls: 0 for no effect and ±100 for the full control effect
Outline: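 Concentration-response titrations were fitted to the Hill equation for half-maximal inhibition and maximal response, with data normalised to 50 uM chenodeoxycholic acid and DMSO control wells. Cells: FXR-UAS-bla HEK293T, dialyzed FBS.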

[8] = target: Glucocorticoid receptor (Homo sapiens) (UniProt P04150); assay: qHTS assay for small molecule agonists of glucocorticoid receptor signaling (AID 588532; active = well fitted curve in the direction sought with a large enough effect in the signal ratio, with a control signal flat; the % refers to the signal ratio;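 also: 100% = dexamethasone at 0.1 µM and 0% = DMSO only wells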); settings: HeLa MMTV-bla, beta-lactamase ratio, agonist, 18 h; stronger effect = higher value; percent of dexamethasone control, DMSO zero
Outline: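 Titration series, up to 92 uM, applied to GRE-bla HeLa cells for 18 h at 37 C. Detection by CCF4 FRET substrate after 2 h at RT.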

[9] = target: Glucocorticoid receptor (Homo sapiens) (UniProt P04150); assay: qHTS assay for small molecule antagonists of glucocorticoid receptor signaling (AID 588533; active = well fitted inhibition curve with a large enough effect in the signal ratio, with a control signal flat, not every such curve was filed as active; the % refers to the signal ratio;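 also: cells stimulated with 2 nM dexamethasone as agonist; % is scaled to controls: 0 for no effect and ±100 for the full control effect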); settings: HeLa MMTV-bla, GRE beta-lactamase ratio, antagonist mode, 18 h; series mostly up to 76.8 µM
Outline: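 Antagonist-mode qHTS: compound titrations added to GRE-bla HeLa cells, then dexamethasone 2 nM final; 18 h, 37 C. CCF4 FRET fluorescence normalized to dexamethasone and DMSO; IC50 from Hill fit.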

[10] = qHTS assay for small molecule antagonists of peroxisome proliferator-activated receptor delta signaling (AID 588535; active = well fitted inhibition curve with a large enough effect in the signal ratio, with a control signal flat, not every such curve was filed as active; the % refers to the signal ratio;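 as to max response: cells co-treated with a PPAR-delta agonist as stimulator during compound exposure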); settings: HEK293T PPARd-UAS-bla, beta-lactamase FRET ratio, 18 h; 460 nm channel
Outline: (§1)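 Compounds tested in titration on PPAR-delta-UAS-bla HEK293T cells grown in charcoal/dextran-stripped serum (2%); beta-lactamase activity read via CCF4 emission at 460 and 530 nm.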

[11] = target: Peroxisome proliferator-activated receptor delta (Homo sapiens) (UniProt Q03181); assay: as above; settings: HEK293T PPARd-UAS-bla, beta-lactamase FRET ratio, 18 h; series mostly up to 76.7 µM
Outline: as §1

[12] = target: Vitamin D3 receptor (Homo sapiens) (UniProt P11473); assay: qHTS assay for small molecule antagonists of vitamin D receptor signaling (AID 588541); settings: HEK293T VDR-UAS-bla, beta-lactamase ratio, antagonist mode; series mostly up to 76.7 µM
Outline: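 VDR-UAS-bla HEK293T cells (2000/well, 2% charcoal-stripped FBS) were treated with titrated compounds plus 1-alpha,25-dihydroxyvitamin D3 (50 nM or 3 nM final) for 16 h at 37 C. CCF4 beta-lactamase fluorescence was read; Hill fits gave IC50.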

[13] = target: Vitamin D3 receptor (Homo sapiens) (UniProt P11473); assay: qHTS assay for small molecule agonists of vitamin D receptor signaling (AID 588543); settings: HEK293T VDR-UAS-bla, beta-lactamase ratio, 16 h; series mostly up to 76.8 µM;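 also: 0% = DMSO basal and 100% = reference agonist control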
Outline: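 qHTS in agonist mode: compound titrations stimulate a VDR-driven β-lactamase reporter in HEK293T cells over 16 h at 37 °C. Response normalized to 50 nM 1α,25-dihydroxyvitamin D3 = 100%, DMSO = 0%; Hill fitting gives EC50 and maximal response.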

[14] = qHTS assay for small molecule agonists of the antioxidant response element (ARE) signaling pathway (AID 651741; active = well fitted activation curve with a large enough effect in the signal ratio; the % refers to the signal ratio; also: potency is read from the fitted curve at half-maximal effect; as to activation: % of control where 0% means no effect); settings: HepG2 ARE-bla reporter, beta-lactamase FRET ratio, 16 h; series mostly up to 96 µM
Outline: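 Beta-lactamase reporter expression driven by the antioxidant response element in HepG2 cells was detected by fluorescence with LiveBLAzer B/G FRET substrate (2 h, room temperature) following 16 h compound treatment at 37 C.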

[15] = qHTS assay for small molecule activators of the nuclear factor-kappa B (NF-kB) signaling pathway (AID 651749; active = well fitted activation curve with a large enough effect in the signal ratio; the % refers to the signal ratio; also: % of control where 0% means no effect); settings: NF-kB-bla ME-180 cells, beta-lactamase FRET ratio, 16 h; stronger effect = higher value
Outline: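 Beta-lactamase reporter expression, controlled by NF-kB response elements in ME-180 cells, was quantified fluorometrically via FRET disruption; cells at 2,000/well had been incubated with 23 nL test compound for 16 hr.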

[16] = qHTS assay to identify small molecules that stimulate interleukin-8 (IL-8) secretion (AID 651758; active = well fitted activation curve with a large enough effect in the signal ratio; the % refers to the signal ratio; also: potency is read from the fitted curve at half-maximal effect; as to activation: 0% is about no effect); settings: HTRF ratio (665/615); series mostly up to 92.2 µM
Outline: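 Quantitative HTS in THP-1 monocytic cells at 2000 cells per well, with 16 hrs compound incubation at 37 C. IL-8 in the medium was then quantified by HTRF immunoassay, read after 1-3 hrs at room temperature.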

[17] = target: Nuclear receptor ROR-gamma (Homo sapiens) (UniProt P51449); assay: qHTS assay for small molecule antagonists of the retinoid-related orphan receptor gamma (ROR-gamma) signaling pathway (AID 651802; active = well fitted curve in the direction sought with a large enough effect; an effect the other way counts as inactive or inconclusive;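 also: CHO cells with doxycycline-induced ROR-gamma expression; luciferase reporter luminescence driven by ROR response element; % is scaled to controls: 0 for no effect and ±100 for the full control effect; nearly all actives have a fitted effect of over 60% in size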); settings: ROR-gamma antagonist cell reporter assay; series mostly up to 92.2 µM
Outline: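 Luciferase read-out: ONE-Glo luminescence after 30 min at room temperature, following 16hr doxycycline induction at 37C, 5% CO2 of CHO cells with TET-inducible ROR and RORE-LUC reporter; decreased luminescence = reduced reporter activity.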

[18] = qHTS assay for small molecule agonists of the antioxidant response element (ARE) signaling pathway measured by Nrf2-dependant transcriptional activity - cell viability counter screen (AID 720653; active = well fitted curve in the direction sought with a large enough effect in the repeat runs; an effect the other way counts as inactive or inconclusive; also: % is scaled to controls: 0 for no effect and ±100 for the full control effect); settings: ARE-bla HepG2 viability, CellTiter-Glo ATP luminescence, 16 h; max response: stronger effect = lower value
Outline: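 ARE-bla HepG2 cells (2,000/well) rested 5 hrs at 37C/5% CO2, then exposed to compounds in DMSO for 16 hrs. Viability was read in the same wells as intracellular ATP by luminescence, 30 min at room temperature after reagent addition.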

[19] = qHTS assay for small molecule activators of the human pregnane X receptor (PXR) signaling pathway (AID 720659; call rule not given here; also: 0% is about no effect); settings: DPX-2 HepG2 CYP3A4-luciferase, 24 h; series mostly up to 92.3 µM
[20] = Cell Viability - SK-N-SH (AID 435); settings: SK-N-SH neuroblastoma cell viability qHTS;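 also: potency is read from the fitted curve at half-maximal effect; compound exposure lasted 40 h at 37 °C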
Outline: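 Cells seeded at 1500 per well and incubated 5 hr at 37 °C. Compound added, then 40 hr at 37 °C. CellTiter-Glo added, 20 min at room temperature, luminescence read.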

Chain of Nuclear receptor ROR-gamma (Homo sapiens) (P51449 whole entry, looked up): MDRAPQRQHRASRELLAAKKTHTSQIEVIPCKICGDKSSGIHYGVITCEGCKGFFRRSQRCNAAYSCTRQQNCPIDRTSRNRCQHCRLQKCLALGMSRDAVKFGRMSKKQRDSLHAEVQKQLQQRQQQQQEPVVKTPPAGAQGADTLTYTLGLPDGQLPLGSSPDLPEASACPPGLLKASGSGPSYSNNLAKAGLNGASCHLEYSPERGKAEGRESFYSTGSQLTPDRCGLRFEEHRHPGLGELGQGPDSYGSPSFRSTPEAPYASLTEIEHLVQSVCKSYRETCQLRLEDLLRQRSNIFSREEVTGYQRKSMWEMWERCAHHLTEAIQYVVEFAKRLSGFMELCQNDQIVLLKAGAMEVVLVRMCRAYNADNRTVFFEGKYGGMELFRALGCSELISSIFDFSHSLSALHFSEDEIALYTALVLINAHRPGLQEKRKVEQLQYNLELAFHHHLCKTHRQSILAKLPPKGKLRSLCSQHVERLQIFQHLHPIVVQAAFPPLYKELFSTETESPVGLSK
Chain of Glucocorticoid receptor (Homo sapiens) (P04150 whole entry, looked up, the tested form may be a part): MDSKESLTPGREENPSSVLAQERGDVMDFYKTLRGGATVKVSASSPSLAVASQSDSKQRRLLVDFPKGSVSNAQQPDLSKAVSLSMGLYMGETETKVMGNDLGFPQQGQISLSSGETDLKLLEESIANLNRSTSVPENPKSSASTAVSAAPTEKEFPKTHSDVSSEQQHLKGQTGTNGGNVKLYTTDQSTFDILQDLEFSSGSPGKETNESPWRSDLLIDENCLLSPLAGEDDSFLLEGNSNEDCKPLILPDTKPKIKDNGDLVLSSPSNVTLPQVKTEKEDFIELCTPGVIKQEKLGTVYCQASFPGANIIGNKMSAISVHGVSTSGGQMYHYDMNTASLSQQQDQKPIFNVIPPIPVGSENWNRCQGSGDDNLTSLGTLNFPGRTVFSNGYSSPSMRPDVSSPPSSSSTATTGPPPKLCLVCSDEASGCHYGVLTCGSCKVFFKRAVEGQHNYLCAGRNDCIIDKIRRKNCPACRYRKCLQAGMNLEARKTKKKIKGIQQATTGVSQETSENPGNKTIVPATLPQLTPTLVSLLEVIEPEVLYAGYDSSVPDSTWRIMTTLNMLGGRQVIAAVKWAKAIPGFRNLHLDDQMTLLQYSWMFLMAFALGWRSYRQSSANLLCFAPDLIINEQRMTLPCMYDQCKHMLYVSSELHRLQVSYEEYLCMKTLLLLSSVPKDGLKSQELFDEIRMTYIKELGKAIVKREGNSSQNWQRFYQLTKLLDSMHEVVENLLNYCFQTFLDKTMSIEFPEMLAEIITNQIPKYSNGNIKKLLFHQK
Chain of Vitamin D3 receptor (Homo sapiens) (P11473 whole entry, looked up): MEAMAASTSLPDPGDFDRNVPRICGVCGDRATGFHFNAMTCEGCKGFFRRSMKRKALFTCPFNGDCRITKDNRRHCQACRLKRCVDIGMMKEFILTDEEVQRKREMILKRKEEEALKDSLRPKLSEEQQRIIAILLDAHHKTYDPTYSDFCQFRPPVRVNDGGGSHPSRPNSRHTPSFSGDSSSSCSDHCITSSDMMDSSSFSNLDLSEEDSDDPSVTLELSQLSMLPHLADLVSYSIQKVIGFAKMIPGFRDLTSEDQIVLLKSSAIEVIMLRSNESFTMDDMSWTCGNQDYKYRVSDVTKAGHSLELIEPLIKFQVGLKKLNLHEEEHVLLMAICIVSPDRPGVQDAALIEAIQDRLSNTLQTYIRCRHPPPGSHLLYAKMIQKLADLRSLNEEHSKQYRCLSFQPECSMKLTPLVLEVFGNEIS
Chain of Peroxisome proliferator-activated receptor delta (Homo sapiens) (Q03181 whole entry, looked up): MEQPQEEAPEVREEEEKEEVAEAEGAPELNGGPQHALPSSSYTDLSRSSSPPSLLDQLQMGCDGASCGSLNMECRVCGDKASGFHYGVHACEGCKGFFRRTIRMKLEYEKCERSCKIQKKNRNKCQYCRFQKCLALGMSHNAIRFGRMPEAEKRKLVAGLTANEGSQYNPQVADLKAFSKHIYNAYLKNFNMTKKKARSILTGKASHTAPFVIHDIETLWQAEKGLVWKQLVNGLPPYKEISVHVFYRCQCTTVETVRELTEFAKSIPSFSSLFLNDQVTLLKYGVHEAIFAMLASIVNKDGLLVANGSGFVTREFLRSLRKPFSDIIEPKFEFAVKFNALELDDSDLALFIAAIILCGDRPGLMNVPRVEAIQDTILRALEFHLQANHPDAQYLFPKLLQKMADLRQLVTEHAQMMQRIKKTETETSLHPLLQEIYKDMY
Chain of Lysosomal acid glucosylceramidase (Homo sapiens) (P04062 whole entry, looked up): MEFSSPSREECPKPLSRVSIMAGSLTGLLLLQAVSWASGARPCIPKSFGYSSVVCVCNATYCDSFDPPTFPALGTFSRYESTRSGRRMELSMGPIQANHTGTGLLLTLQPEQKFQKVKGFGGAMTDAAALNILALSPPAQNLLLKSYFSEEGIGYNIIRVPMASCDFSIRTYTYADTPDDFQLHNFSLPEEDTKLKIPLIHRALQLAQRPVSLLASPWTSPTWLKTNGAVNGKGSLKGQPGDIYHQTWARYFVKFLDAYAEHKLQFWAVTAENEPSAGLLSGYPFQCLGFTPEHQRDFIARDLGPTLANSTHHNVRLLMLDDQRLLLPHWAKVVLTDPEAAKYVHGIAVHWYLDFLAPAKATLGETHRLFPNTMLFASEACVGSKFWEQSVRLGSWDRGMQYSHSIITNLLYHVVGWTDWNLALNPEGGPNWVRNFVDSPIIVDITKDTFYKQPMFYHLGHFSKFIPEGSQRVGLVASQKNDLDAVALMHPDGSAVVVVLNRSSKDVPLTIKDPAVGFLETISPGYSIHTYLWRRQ
Chain of Bile acid receptor (Homo sapiens) (Q96RI1 whole entry, looked up): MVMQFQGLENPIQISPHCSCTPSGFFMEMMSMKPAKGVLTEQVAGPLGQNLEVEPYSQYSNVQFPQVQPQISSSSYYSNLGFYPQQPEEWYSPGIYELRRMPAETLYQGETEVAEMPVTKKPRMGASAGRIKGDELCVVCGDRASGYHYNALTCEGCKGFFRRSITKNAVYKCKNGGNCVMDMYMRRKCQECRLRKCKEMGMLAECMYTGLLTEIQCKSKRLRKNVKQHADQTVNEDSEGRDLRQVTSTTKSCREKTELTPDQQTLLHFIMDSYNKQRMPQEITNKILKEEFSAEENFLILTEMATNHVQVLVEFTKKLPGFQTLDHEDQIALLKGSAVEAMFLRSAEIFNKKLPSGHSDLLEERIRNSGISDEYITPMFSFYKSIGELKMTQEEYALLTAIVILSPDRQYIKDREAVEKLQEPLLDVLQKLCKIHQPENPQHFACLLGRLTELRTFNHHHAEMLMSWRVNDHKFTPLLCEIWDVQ

COc1cccc(-c2nc(NCCN3CCOCC3)c3ccccc3n2)c1
inactive: Potency [1] > 11.4 µM | activity change, negative = inhibition [2] 6.11% | activity change, negative = inhibition [3] -2.08% | Potency [4] > 46 µM | Potency [5] > 46 µM

C=Cc1ccccc1Cl
inactive: Potency [6] | outcome [7] | activation [8] -0.22% | Potency [9] | Potency [11] | outcome [12] | outcome [13] | Potency [14] | activation [15] -1.19% | Potency [16] | Potency [17] | max response [18] -2.6% | outcome [19]
-3.33%: max response [10]

O=[N+]([O-])c1cccc(Cl)c1Cl
inactive: outcome [7] | activation [8] 3.57% and 3.5% | Potency [9] | Potency [11] | outcome [12] | outcome [13] | Potency [14] | Potency [16] | Potency [17] | max response [18] 3.32% and 9.85% | outcome [19]
-5.68% and -3.79%: max response [10]

Nc1ccc(Cl)cc1Cl
inactive: outcome [7] | activation [8] -1.05% and -10.1% | Potency [9] | Potency [11] | activation [15] 0.288% and 1.41% | Potency [17] | outcome [19]
65.7% and 18%: max response [10]

C=CCOC(=O)c1ccccc1C(=O)OCC=C
inactive: Potency [20] > 92 µM | Potency [6] | outcome [7] | activation [15] -0.29% and -0.27% | Potency [17] | max response [18] -21% and -8.82% | outcome [19]

COCC(=O)O
5.18% and 13.7%: max response [10]
inactive: activation [8] 1.9% and -4.38% | Potency [9] | Potency [11] | outcome [12] | outcome [13] | Potency [14] | activation [15] 0.0746% and -0.444% | Potency [17] | max response [18] 8.69% and 6.89%

Cc1ccc([N+](=O)[O-])cc1N
inactive: Potency [6] | outcome [7] | Potency [11] | outcome [12] | outcome [13] | Potency [17] | outcome [19]
18.4% and -6.91%: max response [10]

COc1ncc2nc(-c3ccccc3)c(=O)n(CCc3ccccc3)c2n1
inactive: Potency [1] > 11.4 µM | activity change, negative = inhibition [2] -6.17% | activity change, negative = inhibition [3] -3.72% | Potency [5] > 46 µM

O=C(O)c1ccc(O)cc1O
43.1%: max response [10]
inactive: Potency [20] > 92 µM | Potency [6] | outcome [7] | activation [8] 0.41% and -0.627% | Potency [9] | Potency [11] | outcome [12] | outcome [13] | Potency [14] | activation [15] 0.834% and -0.343% | Potency [16] | Potency [17] | outcome [19]

Cc1ccccc1-c1ccc2ncnc(NCCN3CCOCC3)c2c1
inactive: activity change, negative = inhibition [2] 13.8% | activity change, negative = inhibition [3] -0.729% | Potency [4] > 46 µM

COCCn1c(=O)c(-c2ccc(F)cc2)nc2cnc(Oc3ccccc3)nc21
inactive: Potency [1] > 11.4 µM | activity change, negative = inhibition [3] 9.44% | Potency [4] > 9.22 µM | Potency [5] > 46 µM

CCNc1ncc2nc(CCc3ccccc3)c(=O)n(C3CC3)c2n1
inactive: activity change, negative = inhibition [2] -7.57% | activity change, negative = inhibition [3] 11.9% | Potency [4] > 9.22 µM | Potency [5] > 46 µM

N#Cc1cccc(-c2ccc3ncnc(NCc4cccs4)c3c2)c1
inactive: Potency [1] > 11.4 µM | Potency [4] > 46 µM | Potency [5] > 46 µM

O=c1c(-c2ccccc2)nc2cnc(N3CCOCC3)nc2n1CCc1ccccc1
inactive: Potency [1] > 11.4 µM | Potency [4] > 9.22 µM | Potency [5] > 46 µM

ClCCCl
inactive: Potency [20] > 92 µM | activation [8] -0.189% and 0.123% and 2.5% | Potency [9] | Potency [11] | outcome [12] | outcome [13] | Potency [14] | activation [15] -0.0783% and -1.06% and -1.29% | Potency [16] | Potency [17] | max response [18] 20.3% and 6% and -12.9% | outcome [19]
-25.6% and 21.1%: max response [10]

O=NO
inactive: Potency [20] > 92 µM | Potency [11] | outcome [12] | outcome [13] | activation [15] -0.475% and 1.4% | Potency [16] | outcome [19]
3.13% and -3.55%: max response [10]

S=C1NC=NC2N=CNC12 (configuration not stated)
active: Potency [20] 0.237 µM | Potency [14] 23.7 µM | Potency [16] 42.2 µM
inactive: outcome [13] | activation [15] 1.89% | Potency [17] | outcome [19]
